Molecules are shown by their SMILES. About 1,300 (0.68%) of roughly 190,000 compounds were called active. Only a selection was taken, and actives are over-represented in it overall. Values without a mark were called inactive. Rule as the data show it: active = inhibition above about 50%; inactive = the rest.

These results are taken from PubChem BioAssay AID1220 (Sanford-Burnham Center for Chemical Genomics, 2008).

For the assay, the target named is Mannose-6-phosphate isomerase (Homo sapiens) (UniProt P34949). Kind of assay: human PMI inhibitors, high substrate, primary screen, biochemical, fluorescence intensity, high mannose 6-phosphate (AID 1220). The conditions noted are these: recombinant PMI enzyme, coupled fluorescence intensity; at 20 µM; active compounds read high.
Chain of Mannose-6-phosphate isomerase (Homo sapiens) (P34949 whole entry, looked up): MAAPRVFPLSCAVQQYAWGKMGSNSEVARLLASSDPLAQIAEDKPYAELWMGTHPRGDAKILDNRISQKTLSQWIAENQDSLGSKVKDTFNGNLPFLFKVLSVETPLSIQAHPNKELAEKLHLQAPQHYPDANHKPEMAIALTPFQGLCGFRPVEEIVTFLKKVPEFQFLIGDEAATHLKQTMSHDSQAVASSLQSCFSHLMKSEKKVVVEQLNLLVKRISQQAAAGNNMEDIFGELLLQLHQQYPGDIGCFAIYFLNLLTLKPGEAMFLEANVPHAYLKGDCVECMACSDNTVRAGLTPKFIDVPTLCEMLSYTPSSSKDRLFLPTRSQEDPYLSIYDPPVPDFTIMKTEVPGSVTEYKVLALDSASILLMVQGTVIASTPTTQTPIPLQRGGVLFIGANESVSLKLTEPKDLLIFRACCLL
In the case of `CCc1cccc(NC(=O)c2snc3c(=O)[nH]cnc23)c1`, the inhibition was 7.2%. In the case of `O=C(CCn1c(=O)sc2ccccc21)NCc1cccs1` it was -0.4%; in that of `COc1ccccc1NC(=O)C1=C(C)NC(=O)NC1c1ccccc1[N+](=O)[O-]` (centres undefined), 19.9%. For `O=S(=O)(NC1CC2CCC1C2)c1ccc2c(c1)OCCO2` (centres undefined), the inhibition was 3.1%. On to `CCN1CCN(c2nc(-c3ccncc3)nc3ccccc23)CC1`, for which the inhibition is 6.3%. In the case of `O=c1cc(Nc2ccc3c(c2)OCCO3)[nH]c(=O)n1-c1ccc(Cl)cc1` it was 8%; in that of `CCCn1c(=N)c(C(=O)NCC2CCCO2)cc2c(=O)n3cccc(C)c3nc21` (centres undefined), 13.9%.

Take `Cc1nc2sccn2c1-c1csc(NCc2ccccc2)n1`: the inhibition is 34.1%.

Take `Cc1sc2nc(CN3CCOCC3)nc(NCCc3ccccc3)c2c1C`: the inhibition was 2%. The result for `Cc1ccc(-n2nc3ccc(NC(=O)C(C)C)cc3n2)cc1` reads 13.3%; that for `Cc1nc2c(c(=O)n1CCC1=CCCCC1)c1nc3ccccc3nc1n2/N=C/c1ccco1`, 15.8%. In the case of `Cc1cc(N)ccc1-n1c(C)ccc1C` it was 69.4% (active); in that of `COc1ccc(NC(=O)CSc2nc3c(c(=O)n2-c2ccccc2)SCC3)c(OC)c1`, 2.7%; in that of `Nc1nc(SCC(=O)NCc2ccccc2)[nH]c(=O)c1NC(=O)c1ccccc1F`, 9.7%. The result for `C/C(CCc1ccco1)=N\NC(=O)CNc1c(Br)cc(Br)cc1Br` reads -2.7%; that for `CCOC(=O)N1CCC(c2nc(C)sc2C(=O)O)CC1`, 1.2%. As for `CC(CNc1ccccc1O)C(=O)O` (centres undefined), the inhibition was 64.7% (active).

`Nc1ccc2c(c1)-c1ccccc1S(=O)(=O)N2`: the inhibition was 52.3% (active).

As for `O=C(CN1CCOCC1)Nc1ccc2c(c1)OCO2`, the inhibition was 4.7%. In the case of `COc1ccc2nc(NC(=O)Nc3cccc4ccccc34)sc2c1`, the inhibition is 58.6% (active). In the case of `CCCN1C(=O)C(Cc2nc3ccccc3c(=O)n2-c2ccccc2)c2ccccc21` (centres undefined) it was 8.6%. `Cn1c(SCC(=O)Nc2cccc3ccccc23)nc(O)cc1=O`: the inhibition is 26.1%. Regarding `O=C(NCc1ccccc1)C1=C[C@@H](c2ccc(Br)cc2)C[C@@H](OCc2ccc(CO)cc2)O1`, the inhibition is 55.2% (active).

Consider `CC1=CC2(O)OCCN(CCO)C2=CC1=O` (centres undefined), for which the inhibition is 57.4% (active). Turning to `O=C(CN1C(=O)c2cccc3cccc(c23)C1=O)N1CCN(c2ccccn2)CC1`, the inhibition is -1.5%. Regarding `CCN(CC)c1cccc(OCC(=O)N(C)CCC#N)c1`, the inhibition is 53.3% (active). As to `CC(=O)NC(c1cccs1)c1cc([N+](=O)[O-])c2cccnc2c1O` (centres undefined), the inhibition was 43.2%. In the case of `COc1ccc(CC2(CO)CCN(Cc3cccc(OC)c3OC)CC2)cc1` it was 6.7%; in that of `Cc1occc1C(=O)N/N=C/c1cnn(C)c1C`, 64% (active); in that of `Cn1c(Cn2c(=O)sc3ccccc32)nnc1SCc1cccc(F)c1`, -7.7%. The result for `Cc1ccc(OCC(=O)c2cc(C)n(C)c2C)c([N+](=O)[O-])n1` reads 42.3%; that for `O=C(CCCSc1nc2ccccc2s1)NC1=NCCS1`, 1.7%; that for `O=C1OCCC1Sc1nc2ccccc2c(=O)n1Cc1ccccc1` (centres undefined), -1.6%. Regarding `O=Cc1ccc2noc(-c3ccc(F)cc3)c2c1`, the inhibition is -86.8%. The result for `Cc1cccc(OCCOCCN2CCNCC2)c1C` reads -5%; that for `O=C(CCc1ccc(S(=O)(=O)N2CCOCC2)cc1)N/N=C/c1cccc(O)c1`, -6.2%. The result for `C#Cc1ccc([C@@H]2C=C(C(=O)O)O[C@H](OCc3ccc(CO)cc3)C2)cc1` reads 0.7%. The result for `C[C@H]1CC[C@@]2(O[C@H](CCO)C[C@@H](O)[C@@H]2O)O1` reads 12.7%; that for `COC(=O)/C=C(\C)NC(=O)c1ccc(F)cc1`, 12.4%; that for `COCCn1c(N)c(S(=O)(=O)c2cccs2)c2nc3ccccc3nc21`, 4.3%.

As to `O=C(NCCCn1ccnc1)C(Cc1ccc([N+](=O)[O-])cc1)N1C(=O)c2ccccc2C1=O` (centres undefined), the inhibition is -5.8%.

As to `CCOc1cc(N2CCOCC2)c(OCC)cc1NC(=O)Cc1cccc2ccccc12`, the inhibition is -0.6%. As for `CNC(=O)CSc1nnnn1-c1cc(C)ccc1C`, the inhibition is 5.1%. For `Cc1cccc(NC(=S)NCCc2ccccc2)n1`, the inhibition was 6.5%. With `COc1ccc(CCNc2ccc(S(=O)(=O)N3CCCC3)cc2[N+](=O)[O-])cc1`, the inhibition is -0.1%. The result for `CCOc1ccc(NC(=O)c2ccc(NC(=S)NC3CC3)cc2)cc1` reads 12.4%; that for `COc1cc(NC(=O)NS(=O)(=O)c2ccc(C)cc2)cc(OC)c1`, 41%; that for `CC(/C=N/NC(=O)c1cc(-c2ccc(Cl)cc2)nc2ccccc12)=C\c1ccco1`, 11.8%. On to `CCCCOC(=O)c1ccc(NC(=S)NC(=O)c2c(Cl)cnn2CC)cc1`, for which the inhibition is 17.1%.

Consider `O=C1CC(=O)N(CCNc2ncc(C(F)(F)F)cc2Cl)C(=O)N1`, for which the inhibition is 2.4%.

In the case of `CCN(CC)S(=O)(=O)c1cccc(NC(=O)COC(=O)c2cc(=O)c3ccccc3o2)c1`, the inhibition is 9.7%.

Consider `O=C1CN(C(=O)COC(=O)c2cccc(OCc3ccccc3)c2)c2ccccc2N1`, for which the inhibition was 20.2%. The result for `Oc1c(Br)cc(Br)cc1C=Nc1ccc2c(c1)OCO2` reads 48.6%. The result for `CC1(C)NC(=O)N(CC(O)COc2ccc(N3C(=O)c4ccccc4C3=O)cc2)C1=O` (centres undefined) reads 53% (active); that for `CCC(CC)N=C1NS(=O)(=O)c2cc([N+](=O)[O-])ccc21`, -4.3%. The result for `COc1cc(-c2nc3ccccn3c2/N=C/c2cc(OC)c(O)cc2Cl)ccc1O` reads 41.9%.

With `CCc1ccc(N2CSC3=C(C#N)C(c4cccs4)CC(=O)N3C2)cc1` (centres undefined), the inhibition was -68.6%. In the case of `Cc1cc(=O)n2ccccc2c1C#N` it was 3.5%.

As to `Nc1ccc(Cc2ccc(N)c(O)c2)cc1O`, the inhibition is 46.8%. In the case of `Nc1c(N2CCCC2)cc(Cl)c2nonc12` it was 55.1% (active).

For `COc1cc(N/C=C2\CC(=O)NC(C)=C2C#N)cc(OC)c1OC`, the inhibition was 70.9% (active). Take `CCN1C/C(=C/c2ccc(OC)c(O)c2)C(=O)/C(=C/c2ccc(OC)c(O)c2)C1`: the inhibition is 36.6%. On to `COCc1cc(C)nc2sc(C(=O)NCCO)c(-n3cccc3)c12`, for which the inhibition was -8.1%. In the case of `COc1cc(CN2CCN(C(=O)CC(C)C)CC2)cc(OC)c1O` it was 55.5% (active); in that of `COc1cc(C(=O)O/N=C2/C=C(C)C(=O)C=C2C)cc(OC)c1OC`, 53.5% (active); in that of `Cc1ccc(-c2nc(N)sc2C)cc1`, -10.2%. In the case of `CCOC(=O)Cn1c(=O)oc2cc(S(=O)(=O)Nc3ccc(F)cc3)ccc21` it was -4.3%; in that of `CC[n+]1c(/C=C/N(C)c2ccccc2)oc2ccc(F)cc21`, 26.2%; in that of `Cc1nnc(C)c2c(C)n(-c3ccccc3N)c(C)c12`, 56.3% (active).

One may read the inhibition as the drop in the measured response relative to a control, in per cent.
